PglD DTNB: inhibitors of Campylobacter jejuni PglD acetyltransferase | purified PglD enzyme, DTNB colorimetric CoA detection | inhibition, % at 12.5 µM | hit rate 0.098% among 360,000; in the data active means inhibition above about 16%, passing the limit was not always enough; inconclusive means no clear call, values can overlap the other calls
Glyco luc inh: N-linked glycosylation inhibition; hit rate 0.23% among 360,000; reporter increase, % at 12.5 µM; D54 ERlucT glycosylation luciferase reporter, 24 h; percent of 100 nM tunicamycin response;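 active means mean luciferase reporter signal, scaled so untreated is 0 and the glycosylation-blocking control 100, at or above a set limit in every replicate; inconclusive means mean reaches the limit but not every replicate does; inactive means mean below the limit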;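 further: luciferase carries N-glycosylation sites so blocking glycosylation raises the light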
Rtt109 HAT inh: blocks Candida albicans Rtt109/Vps75 acetyltransferase activity. Q5AAJ8. hit rate 0.16% among 330,000. purified Rtt109/Vps75, ThioGlo CoA-SH fluorescence, 4 h. inhibition, % at 34.9 µM;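 active means inhibition of at least 50% in every replicate; inconclusive means best replicate reaches 50% inhibition but some replicates fall short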
Target sequence (Q5AAJ8 whole entry, looked up): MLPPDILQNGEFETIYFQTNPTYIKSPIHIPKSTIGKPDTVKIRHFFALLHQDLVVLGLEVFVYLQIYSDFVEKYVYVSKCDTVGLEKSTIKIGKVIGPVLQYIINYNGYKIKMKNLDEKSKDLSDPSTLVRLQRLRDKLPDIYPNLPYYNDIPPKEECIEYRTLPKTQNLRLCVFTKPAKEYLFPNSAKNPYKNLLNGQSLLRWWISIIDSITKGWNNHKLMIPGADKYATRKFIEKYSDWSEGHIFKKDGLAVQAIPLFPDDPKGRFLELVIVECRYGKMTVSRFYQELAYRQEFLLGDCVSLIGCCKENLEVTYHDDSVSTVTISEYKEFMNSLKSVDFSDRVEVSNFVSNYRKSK
DENV2 CPE rescue: DENV2-induced cell death inhibition. hit rate 1.7% among 350,000. CPE inhibition, % at 9.99 µM. DENV2-infected cells, cytopathic effect rescue, plate reader; in the data active means CPE inhibition above about 20%, passing the limit was not always enough; inconclusive means no clear call, values can overlap the other calls; tested in BHK-21 cells
Hits are given with their value; – = inactive; ? = inconclusive; · = no result shown; ! = not confirmed by another sample. This is one part of a sample in which hits are shown more often than they occur.

SMILES | PglD DTNB | Glyco luc inh | Rtt109 HAT inh | DENV2 CPE rescue
C=C1C[C@H](O[C@@H]2O[C@H](CO)[C@@H](O)[C@H](O)[C@H]2O)[C@@H]2[C@H](OC(=O)[C@H]2C)[C@H]2[C@H](C)[C@H](O)C[C@@H]12 | – | – | – | 55.5
CC(C)NC(=O)N(C)C[C@@H]1OCCCC[C@@H](C)Oc2ccc(NC(=O)CCCN(C)C)cc2C(=O)N([C@@H](C)CO)C[C@H]1C | – | · | · | –
CN(Cc1ccccc1)S(=O)(=O)c1cccs1 | – | – | – | –
C=CCN1C(=O)[C@]2(O[C@H](CCO)[C@@H]([Si](C)(C)c3ccc(OC)cc3)[C@@H]2C)c2cc(I)ccc21 | – | · | · | –
C[C@@H](NC(=O)[C@H]1[C@H](CO)[C@H]2Cn3c(ccc(-c4ccncc4)c3=O)[C@@H]1N2C)c1ccccc1 | – | · | · | –
Cc1cc2oc3ccc(NCCCN4CCOCC4)cc3c(=O)c2cc1C | – | – | – | 37.4
O=C(C[C@@H]1CC[C@H](NC(=O)Nc2ccc(F)cc2)[C@H](CO)O1)NCCN1CCCC1 | – | · | · | –
CCN(C[C@@H]1N[C@@H](CO)[C@H]1c1ccc(-c2ccccc2)cc1)C(=O)COC | – | · | · | 24
C[C@@H]1CN([C@@H](C)CO)C(=O)c2cccc(NC(=O)C3CC3)c2O[C@H]1CN(C)C(=O)Nc1ccc2c(c1)OCO2 | – | · | · | –
O=C(Nc1cccc(F)c1)N1CC(=O)N2[C@@H](CO)[C@H](c3ccc(C#Cc4cccnc4)cc3)[C@@H]2C1 | · | · | · | –
Cc1ccc([C@@H]2[C@@H]3C(=O)N(C)C(=O)[C@@H]3[C@]3(C)C(=O)N(Cc4ccc(-c5ccccc5)cc4)CC(=O)N23)o1 | – | – | – | 92
C[C@@H]1CCCCO[C@H](CN(C)CC2CC2)[C@H](C)CN([C@@H](C)CO)C(=O)c2cc(NC(=O)NC3CCCCC3)ccc2O1 | – | · | · | –
CCNC(=O)C[C@H]1CC[C@H]2[C@@H](COC[C@H](O)CN2Cc2ccc(Cl)c(Cl)c2)O1 | – | · | · | 109
CC=Cc1ccc2n(c1=O)C[C@@H]1[C@@H](CO)[C@H](C(=O)N3CCOCC3)[C@H]2N1CC1CCCC1 (mixture of isomers) | – | · | · | 36
O=C(N[C@@H]1c2ccccc2CC[C@@H]1OCc1ccccc1)c1ccc(C(F)(F)F)cc1 | – | – | – | 69
Nc1c(C(=O)c2ccccc2)sc2nsc(SCCN3CCCC3)c12 | – | – | – | 57
COCCNC(=O)C[C@H]1CC[C@@H]2[C@H](COC[C@H](O)CN2S(=O)(=O)c2ccccc2C)O1 | – | · | · | –
C[C@@H]1CN([C@@H](C)CO)C(=O)c2cccc(NS(=O)(=O)c3ccc(Cl)cc3)c2O[C@@H]1CN(C)Cc1ccc(C(=O)Nc2ccccc2N)cc1 | – | · | · | –
COc1ccccc1Nc1ncnc2c1c(C)c(C)n2CCCN(C)C | – | – | – | 42.0
O=C(c1ccccc1)N1[C@H](CO)[C@@H](c2ccccc2)C12CN(Cc1nccs1)C2 | · | · | · | 27
CO[C@H]1CN(C)C(=O)c2cc(NC(=O)c3ccccc3)ccc2OC[C@H](C)N(CC2CC2)C[C@@H]1C | – | · | · | ·
O=C(O)[C@H]1[C@H](CO)[C@H]2Cn3c(ccc(/C=C/c4ccccc4)c3=O)[C@H]2N1C(=O)c1cnccn1 | – | · | · | 103
CN(C)CC(=O)Nc1ccc2c(c1)[C@H]1C[C@H](CC(=O)NC3CCCC3)O[C@H](CO)[C@H]1O2 | – | · | · | –
COc1ccc(CNC(=O)C[C@H]2C[C@@H]3c4cc(NC(=O)CC5CC5)ccc4O[C@@H]3[C@H](CO)O2)cc1 | – | · | · | –
Cc1ccc(S(=O)(=O)Nc2ccc3c(c2)C(=O)N([C@H](C)CO)C[C@H](C)[C@H](CN(C)C(=O)Nc2ccc(C(F)(F)F)cc2)OCCCC[C@H](C)O3)cc1 | – | · | · | 53.0
SMILES | PglD DTNB | Glyco luc inh | Rtt109 HAT inh | DENV2 CPE rescue
C[C@H]1CN([C@@H](C)CO)C(=O)c2cc(NC(=O)c3ccncc3)ccc2O[C@@H]1CN(C)S(=O)(=O)c1ccc(Cl)cc1 | – | · | · | –
S=c1[nH]nc(-c2cc(-c3ccccc3)n[nH]2)n1/N=C/C(Br)=C/c1ccccc1 | – | 32 | · | –
CCC(C)[C@H](NC(=O)[C@@H]1Cc2ccccc2CN1)C(=O)NCc1ccc(C)cc1 (some centres undefined) | – | – | · | 92.0
CCS(=O)(=O)Nc1ccc2c(c1)C(=O)N(C)C[C@H](OC)[C@H](C)CN(C(=O)c1ccc3c(c1)OCO3)[C@@H](C)CO2 | – | · | · | –
COc1ccc(-c2ccc(CCC(=O)O)o2)cc1 | · | – | 58 | –
O=C(C[C@H]1C=C[C@@H](NC(=O)c2cccc(F)c2)[C@@H](CO)O1)Nc1nccs1 | – | · | · | –
CO[C@H]1CN(C)C(=O)c2cc(NC(=O)c3nc4ccccc4s3)ccc2OC[C@H](C)N(Cc2cccnc2)C[C@H]1C | – | · | · | –
CCNC(=O)Nc1ccc2c(c1)C(=O)N(C)[C@H]1CC[C@@H](CC(=O)NC3CCCCC3)O[C@@H]1CO2 | – | · | · | 27.4
O=C(c1ccccn1)N1CC2(C1)[C@@H](c1ccccc1)[C@@H](CO)N2C(=O)CC1CC1 | · | · | · | 35
Cc1ccc2nsnc2c1NC(=O)c1ccc(-c2cc(Cl)ccc2Cl)o1 | · | 129 | – | ·
CC(Oc1ccc(Cl)cc1Cl)C(=O)NCCCN1CCOCC1 (centres undefined) | – | – | – | 62.5
COc1cccc(C(=O)COc2ccc3c(C)cc(=O)oc3c2)c1 | – | 38 | – | –
C=CCNC(=O)[C@@H]1[C@H]2C(=O)O[C@H](c3ccccc3)[C@H](c3ccccc3)N2[C@H](c2ccc(O)cc2)[C@@]12C(=O)Nc1ccc(C#CCC(C(=O)OC)C(=O)OC)cc12 | – | · | · | 32
c1ccc(-c2nc3ccccc3[nH]2)cc1 | – | – | – | –
Cc1nnc(Sc2cc(NCCO)c([N+](=O)[O-])c3nonc23)s1 | · | – | – | –
C[C@@H]1CCCCO[C@H](CN(C)Cc2ccccc2)[C@H](C)CN([C@@H](C)CO)C(=O)c2cc(NS(=O)(=O)c3ccc(Cl)cc3)ccc2O1 | – | · | · | –
O=S(=O)(c1ccccc1)N1CCCCN2[C@H](CO)[C@@H](c3ccc(C#Cc4ccccc4)cc3)[C@@H]2C1 | – | · | · | –
C[C@@H]1CN([C@@H](C)CO)C(=O)c2cccc(NS(=O)(=O)c3cccs3)c2O[C@@H]1CN(C)C(=O)Nc1cccc2ccccc12 | – | · | · | 43.0
CCCNC(=O)Nc1ccc2c(c1)C(=O)N(C)[C@@H]1CC[C@@H](CC(=O)NCc3ccccc3)O[C@H]1CO2 | – | · | · | –
CC1(C)COC(c2cc([N+](=O)[O-])ccc2Cl)=N1 | – | – | – | ·
O=S(=O)(c1ccccc1)N1CCCCN2[C@@H](CO)[C@H](c3ccc(C#Cc4ccccc4)cc3)[C@@H]2C1 | – | · | · | 22
C[C@@H]1CCCCO[C@H](CN(C)Cc2ccc(C(=O)O)cc2)[C@@H](C)CN([C@H](C)CO)C(=O)c2cc(NC(=O)Nc3ccc4c(c3)OCO4)ccc2O1 | – | · | · | –
CCN(CC)c1ccc(/C=N/N2C(=O)c3ccccc3C2=O)cc1 | – | – | – | ·
Cc1noc(C)c1NC(=O)N[C@H]1CC[C@H](CC(=O)N2CCCCC2)O[C@H]1CO | – | · | · | –
CCCNC(=O)C[C@H]1CC[C@@H]2[C@@H](COc3ccc(NC(=O)COC)cc3C(=O)N2C)O1 | – | · | · | –

Bioassay records from PubChem.
